Measurements published in PubChem BioAssay AID1159580 (chemical genetic matrix, 2015).
Several values for one entry are separate records, joined by “and”; a condition that tells them apart may be missing. Equal entries are not always repeated. Out of some 5,500 compounds screened, about 2,000 (36%) were called active. Inconclusive results (about 18%) are left out. Rule as the data show it: active = normalized growth mostly below about 0.91 (no sharp cut-off); inconclusive = no clear call, values can overlap the other calls; inactive = mostly above about 0.92. Some of the results follow.

Assay: chemical genetic growth profiling, strain panel (AID 1159580);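 also: tested at 20 µM; growth read once vehicle control cultures reached saturation at 30 °C; 1 = growth at the plate median or of vehicle wells; lower values mean less growth of the strain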
Conditions: S. cerevisiae deletion strains, growth OD

Measured: normalized growth

CCCSc1ccc2nc(NC(=O)OC)[nH]c2c1
inactive: locus YAL013W, strain DEP1, active compounds read low 0.995 | locus YAL021C, strain ccr4, active compounds read low 1.01 | locus YAL026C, strain drs2, active compounds read low 1.01 | locus YAL030W, strain snc1, active compounds read low 1 | locus YBL061C, strain skt5, active compounds read low 1.01 | locus YBR009C, strain hhf1, active compounds read low 1.01 | locus YBR023C, strain chs3, active compounds read low 1.01 | locus YBR171W, strain sec66, active compounds read low 1.02 | locus YBR229C, strain ROT2, active compounds read low 0.992 | locus YBR231C, strain swc5, active compounds read low 0.922 | locus YBR279W, strain paf1, active compounds read low 1.01 | locus YCL011C, strain gbp2, active compounds read low 1.01 | locus YCL016C, strain dcc1, active compounds read low 1.01 | locus YCL061C, strain MRC1, active compounds read low 1.01 | locus YCL069W, strain vba3, active compounds read low 1.01 | locus YCR088W, strain abp1, active compounds read low 1.01 | locus YDL005C, strain med2, active compounds read low 1.03 | locus YDL035C, strain GPR1, active compounds read low 0.99 | locus YDL040C, strain nat1, active compounds read low 1.01 | locus YDL074C, strain BRE1, active compounds read low 0.866 | locus YDL101C, strain DUN1, active compounds read low 0.993 | locus YDL134C, strain PPH21, active compounds read low 1.01 | locus YDL185W, strain tfp1, active compounds read low 0.93 | locus YDL192W, strain arf1, active compounds read low 0.971 | locus YDR001C, strain nth1, active compounds read low 1.01 | locus YDR069C, strain doa4, active compounds read low 0.998 | locus YDR101C, strain arx1, active compounds read low 0.961 | locus YDR137W, strain rgp1, active compounds read low 0.862 | locus YDR150W, strain NUM1, active compounds read low 0.977 | locus YDR159W, strain sac3, active compounds read low 1.04 | locus YDR162C, strain NBP2, active compounds read low 0.993 | locus YDR297W, strain sur2, active compounds read low 1.01 | locus YDR318W, strain mcm21, active compounds read low 0.956 | locus YDR334W, strain swr1, active compounds read low 0.962 | locus YDR335W, strain msn5, active compounds read low 1.02 | locus YDR388W, active compounds read low 0.969 | locus YDR392W, strain spt3, active compounds read low 0.967 | locus YDR502C, strain sam2, active compounds read low 0.966 | locus YEL037C, strain rad23, active compounds read low 1 | locus YEL061C, strain CIN8 (second series), active compounds read low 1.01 | locus YEL061C, strain CIN8, active compounds read low 0.997 | locus YER015W, strain faa2, active compounds read low 1 | locus YER016W, strain bim1, active compounds read low 1.01 | locus YER110C, active compounds read low 0.976 | locus YER111C, strain swi4, active compounds read low 1.02 | locus YER155C, strain BEM2 (second series), active compounds read low 0.999 | locus YER155C, strain BEM2, active compounds read low 0.991 | locus YER167W, strain BCK2, active compounds read low 0.988 | locus YFR010W, strain ubp6, active compounds read low 1.02 | locus YGL078C, strain dbp3, active compounds read low 0.955 | locus YGL086W, strain mad1, active compounds read low 0.974 | locus YGL167C, strain pmr1, active compounds read low 1.02 | locus YGL173C, strain kem1, active compounds read low 1.02 | locus YGL227W, strain vid30, active compounds read low 1 | locus YGL240W, strain doc1, active compounds read low 1.01 | locus YGL248W, strain PDE1, active compounds read low 0.996 | locus YGL253W, strain hxk2, active compounds read low 1.01 | locus YGR135W, strain pre9, active compounds read low 0.944 | locus YGR229C, strain SMI1, active compounds read low 0.968 | locus YGR252W, strain gcn5, active compounds read low 1.16 | locus YHR013C, strain ard1, active compounds read low 1.01 | locus YHR027C, strain rpn1, active compounds read low 1.01 | locus YHR030C, strain SLT2, active compounds read low 0.99 and 0.897 | locus YHR079C, strain IRE1 (second series), active compounds read low 0.942 | locus YHR079C, strain IRE1, active compounds read low 0.933 | locus YHR094C, strain hxt1, active compounds read low 0.965 | locus YHR129C, strain ARP1, active compounds read low 0.983 | locus YHR142W, strain chs7, active compounds read low 1.01 | locus YHR200W, strain rpn10, active compounds read low 0.951 | locus YIL066C, strain RNR3, active compounds read low 0.98 | locus YIL073C, strain SPO22, active compounds read low 0.894 | locus YIL125W, strain kgd1, active compounds read low 0.98 | locus YIR030C, strain dcg1, active compounds read low 0.983 | locus YJL092W, strain hpr5, active compounds read low 1 | locus YJL095W, strain BCK1 (second series), active compounds read low 1.01 | locus YJL095W, strain BCK1, active compounds read low 0.95 and 0.922 | locus YJL115W, strain asf1, active compounds read low 1.02 | locus YJL129C, strain trk1, active compounds read low 1.01 | locus YJL134W, strain LCB3, active compounds read low 0.992 | locus YJL154C, strain vps35, active compounds read low 1 | locus YJL164C, strain tpk1, active compounds read low 1.01 | locus YJL166W, strain qcr8, active compounds read low 1 | locus YJL168C, strain set2, active compounds read low 0.969 | locus YJL187C, strain SWE1 (second series), active compounds read low 0.963 | locus YJL187C, strain SWE1, active compounds read low 1 | locus YJR043C, strain POL32, active compounds read low 0.967 | locus YJR066W, strain TOR1, active compounds read low 0.909
active: locus YBR021W, strain FUR4, active compounds read low 1.2 [resistant] | locus YCL029C, strain bik1, active compounds read low 0.82 | locus YDR195W, strain ref2 1.15 [resistant] | locus YEL003W, strain gim4, active compounds read low 0.446 | locus YGR078C, strain PAC10, active compounds read low 0.11
